Screening data as filed in PubChem.
In the library only some 4.1% were active in any assay of this set; here they are far more common.
hcDAF-12 act: activates DAF-12 receptor from parasite H. contortus. HEK293 hcDAF-12 lit1-tk-luc reporter, luminescence; 0% DMSO, 100% Δ7-dafachronic acid. activation, % at 6.8 µM. actives 1.4% (n = 370,000);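 active = activation above the mean of all tested compounds plus 3 SD, cut at about 5.5% in these data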;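 note: 100% = response to 3 µM Δ7-dafachronic acid high control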
DAX1 inh-1: NR0B1 (DAX1) inhibition. actives 0.99% (n = 340,000). inhibition, % at 6.75 µM. HEK293 Gal4-DAX1 luciferase reporter, luminescence;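 active = inhibition above the mean over all tested compounds plus 3 SD, cut at about 4.2% in these data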;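 note: 0% = DAX1-transfected cells with DMSO and 100% = empty-vector control cells with DMSO; inhibition shows as a rise in luminescence from relieved DAX1 repression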
Target sequence (P51843 207-470 limits assumed): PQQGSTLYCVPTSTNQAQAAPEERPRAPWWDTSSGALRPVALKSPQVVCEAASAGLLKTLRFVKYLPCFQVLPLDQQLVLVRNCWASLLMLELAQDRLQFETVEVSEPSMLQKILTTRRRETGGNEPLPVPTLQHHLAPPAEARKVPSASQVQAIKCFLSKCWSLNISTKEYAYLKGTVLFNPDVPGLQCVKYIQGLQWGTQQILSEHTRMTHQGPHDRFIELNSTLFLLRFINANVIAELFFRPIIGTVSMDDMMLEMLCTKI
hgDAF-12 ag: agonists of H. glycines DAF-12 nuclear receptor; HEK293 GAL4-hgDAF12 UAS-luciferase reporter, agonist luminescence; normalized to butyrate control; activation, % at 6.8 µM; actives 1.8% (n = 370,000); AID 687014;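 active = activation above a cutoff set at the mean of all screened compounds plus 3 SD, cut at about 10% in these data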;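 note: 0% = DMSO wells and 100% = sodium butyrate wells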
ssDAF12 agonist: activates DAF-12 receptor from parasite S. stercoralis. AID 652126. HEK293 ssDAF-12/GRIP1 lit1-tk-luc reporter, luminescence; % of 3 µM dafachronic acid response. activation, % at 6.8 µM. actives 1% (n = 370,000);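 active = activation above the mean over all tested compounds plus 3 SD, cut at about 0.9% in these data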;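 note: 0% = DMSO-only wells and 100% = 3 µM delta7-dafachronic acid wells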
DAX1 inh-2: blocks DAX1 repression of SF-1 activated StAR promoter; HEK293T StAR-luciferase reporter, SF-1/DAX-1 repression relief; inhibition, % at 6.8 µM; actives 1.1% (n = 370,000);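 active = inhibition above the mean over all tested compounds plus 3 SD, cut at about 3.6% in these data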;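 note: 0% = DAX-1 cells with DMSO and 100% = cells lacking DAX-1 with DMSO; higher inhibition means more luminescence from relief of DAX-1 repression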
* = called active by the depositor.

Screening COc1ccc(C2=Nc3ccccc3N(C(=O)Cc3cc(OC)cc(OC)c3)C2C(=O)NC(C)(C)C)cc1 (centres undefined) returned hcDAF-12 act -1, hgDAF-12 ag -3, ssDAF12 agonist -1 and DAX1 inh-2 -1.
Screening O=S(=O)(NCc1ccccc1)NCc1cccc(C(F)(F)F)c1 returned hcDAF-12 act -3, DAX1 inh-1 4.7*, hgDAF-12 ag -2, ssDAF12 agonist -1 and DAX1 inh-2 0.
`O=C(N/N=C/c1ccncc1)c1ccccn1` gave hcDAF-12 act 1, DAX1 inh-1 2, hgDAF-12 ag 6, ssDAF12 agonist 0 and DAX1 inh-2 1.
For Cc1oc(C(=O)O)cc1COc1cccc2ccccc12 the results were hcDAF-12 act 1, DAX1 inh-1 4, hgDAF-12 ag 0, ssDAF12 agonist -1 and DAX1 inh-2 0.
`O=C(c1ccc2c3n(nc2c1)-c1ccccc1CO3)N1CCCCC1` gave hcDAF-12 act 6.5*, DAX1 inh-1 -2, hgDAF-12 ag 11*, ssDAF12 agonist 0 and DAX1 inh-2 3.
Screening O=C(Cc1cccc2ccccc12)Nc1ccc(O)cc1C(=O)O returned hcDAF-12 act 0, DAX1 inh-1 1, hgDAF-12 ag 4, ssDAF12 agonist -1 and DAX1 inh-2 0.
CCOC(=O)c1ccc(NC(=O)NC2=NCCS2)cc1 was read as hcDAF-12 act 1, DAX1 inh-1 0, hgDAF-12 ag 11*, ssDAF12 agonist -1 and DAX1 inh-2 1.
For C[C@H]1[C@@H](C(=O)N2CCCC2)Cc2nc3ccccc3nc2C[C@@H]1c1ccccc1 the results were hcDAF-12 act 4, hgDAF-12 ag 3, ssDAF12 agonist -1 and DAX1 inh-2 1.
`COc1ccccc1-c1nc(-c2ccc(Br)cc2)no1` gave hcDAF-12 act 5.8*, DAX1 inh-1 2, hgDAF-12 ag 9, ssDAF12 agonist 1.5* and DAX1 inh-2 1.
Screening Cc1ccsc1C(=O)Nc1ccc(O)c(-c2nc3ccccc3s2)c1 returned hcDAF-12 act 3, DAX1 inh-1 0, hgDAF-12 ag 2, ssDAF12 agonist 0 and DAX1 inh-2 0.
COC(=O)c1sc(-c2ccc(C(C)(C)C)cc2)cc1NC(=O)CSCC(=O)O was read as hcDAF-12 act 0, DAX1 inh-1 2, hgDAF-12 ag 1, ssDAF12 agonist -2 and DAX1 inh-2 1.
N#C/C(=C\c1c[nH]c2ccccc12)C(=O)NCC1CCCO1 (centres undefined) was read as hcDAF-12 act 1, DAX1 inh-1 0, hgDAF-12 ag 4, ssDAF12 agonist -1 and DAX1 inh-2 1.
For COc1ccc(N2CCN(CCCNC(=O)CCOC(C)(C)C)CC2)cc1 the results were hcDAF-12 act -1, hgDAF-12 ag -1, ssDAF12 agonist -2 and DAX1 inh-2 -1.
Screening COc1ccccc1CNC(=O)COc1cc2c(c3oc(=O)cc(C)c13)CCC(C)(C)O2 returned hcDAF-12 act 1, DAX1 inh-1 4.4*, hgDAF-12 ag -3, ssDAF12 agonist -2 and DAX1 inh-2 0.
O=C(Nc1nc2ccc(F)cc2s1)C1CCCO1 (centres undefined) was read as hcDAF-12 act 5, DAX1 inh-1 1, hgDAF-12 ag 11*, ssDAF12 agonist 0 and DAX1 inh-2 4.0*.
For Cc1c(Br)cccc1NC(=O)c1sccc1-n1cccc1 the results were hcDAF-12 act -1, DAX1 inh-1 -1, hgDAF-12 ag 0, ssDAF12 agonist -1 and DAX1 inh-2 -1.
`Clc1cccc(-c2nc3c4ccccc4ccn3c2CC2CCCCC2)c1` gave hcDAF-12 act 4, hgDAF-12 ag 3, ssDAF12 agonist 1.1* and DAX1 inh-2 2.
C/C(=N\NC(=O)c1nnn(-c2nonc2N)c1-c1ccccc1)c1cccnc1 was read as hcDAF-12 act 1, DAX1 inh-1 1, hgDAF-12 ag 3, ssDAF12 agonist -1 and DAX1 inh-2 0.
`Cc1cc2cc(CN3C(=O)c4ccccc4C3=O)ccc2n1C` gave hcDAF-12 act 6.1*, DAX1 inh-1 1, hgDAF-12 ag 5, ssDAF12 agonist 0 and DAX1 inh-2 -1.
Screening COc1cc(C(=O)Oc2cc(C)[nH]c(=O)c2[N+](=O)[O-])cc(OC)c1OC returned hcDAF-12 act -1, DAX1 inh-1 0, hgDAF-12 ag 1, ssDAF12 agonist -1 and DAX1 inh-2 0.
COc1ccc(NC(=O)c2ccccc2F)cc1Cl was read as hcDAF-12 act 3, DAX1 inh-1 1, hgDAF-12 ag 11*, ssDAF12 agonist 0 and DAX1 inh-2 2.
For Cc1ccc2nc(-c3cccc(Br)c3)c(Cc3cccc(F)c3)n2c1 the results were hcDAF-12 act 2, hgDAF-12 ag 11*, ssDAF12 agonist 0 and DAX1 inh-2 4.3*.
For O=[N+]([O-])c1ccc(/C=N/NC(=S)Nc2ccccc2C(F)(F)F)o1 the results were hcDAF-12 act 0, DAX1 inh-1 4.2*, hgDAF-12 ag -1, ssDAF12 agonist -1 and DAX1 inh-2 -1.
For COc1cc(-c2cnc3c(NC=O)cc(-c4ccccc4)cn23)cc(OC)c1OC the results were hcDAF-12 act -3, hgDAF-12 ag -3, ssDAF12 agonist -2 and DAX1 inh-2 4.2*.
`CSc1ccc(/C=C(\NC(=O)c2ccccc2)C(=O)NCCN2CCOCC2)cc1` gave hcDAF-12 act -1, DAX1 inh-1 5.2*, hgDAF-12 ag 0, ssDAF12 agonist -1 and DAX1 inh-2 0.
`O=C1N/C(=C/c2ccc(Br)cc2)C(O)=C1C=NCc1ccccc1` gave hcDAF-12 act 5.6*, DAX1 inh-1 0, hgDAF-12 ag 2, ssDAF12 agonist -1 and DAX1 inh-2 0.
Screening CCCCOCCCNC(=O)C[C@H]1C[C@@]2(C(=O)OCC)CCCC3=C2N(CCC3)C1=O returned hcDAF-12 act -1, hgDAF-12 ag -1, ssDAF12 agonist 0 and DAX1 inh-2 0.
Screening CC(C)(C)OC(=O)NCc1ccccc1/C=C/S(=O)(=O)NCCc1ccccc1 returned hcDAF-12 act -4, hgDAF-12 ag 0, ssDAF12 agonist -2 and DAX1 inh-2 -2.
For CC[C@]12c3[nH]c4ccccc4c3CCN1C(=O)C(CC(=O)NCc1ccco1)C[C@@H]2C(=O)N1CCN(C(=O)c2ccco2)CC1 (some centres undefined) the results were hcDAF-12 act 0, DAX1 inh-1 5.8*, hgDAF-12 ag -2, ssDAF12 agonist -1 and DAX1 inh-2 0.
Screening CCOC(=O)C(Cc1ccccc1)C(=O)NCc1ccccc1 (centres undefined) returned hcDAF-12 act 0, DAX1 inh-1 -1, hgDAF-12 ag 0, ssDAF12 agonist -1 and DAX1 inh-2 0.
COc1ccc(NC(=O)c2ccc3nc(C)sc3c2)cc1 was read as hcDAF-12 act 1, DAX1 inh-1 2, hgDAF-12 ag 4, ssDAF12 agonist 0 and DAX1 inh-2 0.
COc1ccccc1-n1cnnc1SCC(=O)Nc1cccnc1Cl was read as hcDAF-12 act 1, DAX1 inh-1 0, hgDAF-12 ag 2, ssDAF12 agonist -1 and DAX1 inh-2 0.
